The source made the active and inactive calls. Calls come from the whole dose curve; as a rule, active = well fitted curve in the direction sought with a large enough effect; inactive = no such curve, though single readings can be large or run the other way.

Alpha-galactosidase (Coffea arabica), sequence (Q42656 whole entry, looked up): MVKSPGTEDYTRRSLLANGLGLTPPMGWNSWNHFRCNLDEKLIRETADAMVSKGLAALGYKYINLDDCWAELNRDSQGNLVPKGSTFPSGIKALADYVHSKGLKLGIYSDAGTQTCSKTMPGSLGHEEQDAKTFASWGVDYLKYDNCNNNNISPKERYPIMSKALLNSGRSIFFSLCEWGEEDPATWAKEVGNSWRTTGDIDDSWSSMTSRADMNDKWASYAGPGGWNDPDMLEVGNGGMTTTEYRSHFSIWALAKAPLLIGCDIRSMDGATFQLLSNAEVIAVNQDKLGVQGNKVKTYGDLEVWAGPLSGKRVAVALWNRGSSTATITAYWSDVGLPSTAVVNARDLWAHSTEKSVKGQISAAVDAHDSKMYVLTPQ

The test concerns the target Alpha-galactosidase (Coffea arabica) (UniProt Q42656). Kind of test: Counterscreen for Glucocerebrosidase Inhibitors: qHTS Assay for Coffee Bean alpha-Galactosidase at pH 5.9 (AID 998). Conditions: coffee bean alpha-galactosidase enzyme assay; series mostly up to 76.9 µM. In short, it runs like this: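 In 50 mM citric acid pH 5.9 with 0.005% Tween-20, coffee bean enzyme hydrolyses 80 uM 4-MU alpha-D-galactopyranoside over 20 min at RT. Activity is normalized to controls; AC50 comes from Hill-modelled concentration-response data.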
As for `O=C1N(c2ccccc2)c2ccccc2C1(Cc1ccncc1)Cc1ccncc1`, the outcome was inactive.
For `COc1ccccc1N1CCN(CCCNc2cc(=O)n(C)c(=O)n2C)CC1` the value was “inactive”.
For `Oc1ccc(O)cc1` the value was “inactive”; for `C[N+](C)(C)CCOC(=O)CCC(=O)OCC[N+](C)(C)C`, “inactive”.
The same measure for `O=C(O)c1cccnc1Nc1cccc(C(F)(F)F)c1`: “inactive”.
Consider `Oc1cc(O)c2c(c1)O[C@H](c1ccc(O)c(O)c1)[C@H](O)C2`, for which the compound was called inactive.
For `CN(C)CCCN1c2ccccc2Sc2ccc(C(F)(F)F)cc21` the value was “inactive”.
As for `Brc1c(NC2=NCCN2)ccc2nccnc12`, the call was inactive.
For `Cc1ccc(C(=O)Nc2ccc(S(=O)(=O)O)c3cc(S(=O)(=O)O)cc(S(=O)(=O)O)c23)cc1NC(=O)c1cccc(NC(=O)Nc2cccc(C(=O)Nc3cc(C(=O)Nc4ccc(S(=O)(=O)O)c5cc(S(=O)(=O)O)cc(S(=O)(=O)O)c45)ccc3C)c2)c1` the value was “inactive”; for `COCC(=O)O[C@]1(CCN(C)CCCc2nc3ccccc3[nH]2)CCc2cc(F)ccc2[C@@H]1C(C)C`, “inactive”; for `C[C@]12CCC(=O)C=C1CC[C@@H]1[C@@H]2[C@@H](O)C[C@@]2(C)[C@H]1CC[C@]2(O)C(=O)CO`, “inactive”.
Turning to `C#CCN(C)Cc1ccccc1`, the outcome was inactive.
Take `C[C@]12C=CC(=O)C=C1CC[C@H]1[C@@H]3C[C@@H](O)[C@](O)(C(=O)CO)[C@@]3(C)C[C@H](O)[C@@]12F`: the compound was classed as inactive.
The same measure for `CCCCNc1cc(C(=O)O)cc(S(N)(=O)=O)c1Oc1ccccc1`: “inactive”; for `CN1CCC(=C2c3ccccc3CC(=O)c3sccc32)CC1`: “inactive”; for `CSc1ccc(C(=O)c2[nH]c(=O)[nH]c2C)cc1`: “inactive”.
For `CCN(CC)CC(=O)Nc1c(C)cccc1C` the value was “inactive”; for `C=Cc1c(C)c2cc3[nH]c(cc4nc(cc5nc(cc1[nH]2)C(C)=C5CCC(=O)O)C(CCC(=O)O)=C4C)c(C)c3C=C`, “inactive”.
For `O=C1NCN(c2ccccc2)C12CCN(CCCC(c1ccc(F)cc1)c1ccc(F)cc1)CC2` the value was “inactive”; for `CCCCNc1ccc(C(=O)OCCN(C)C)cc1`, “inactive”.
For `C[n+]1cc2c3c(ccc2c2ccc4cc5c(cc4c21)OCO5)OCO3`, the result was inactive.
As to `Clc1ccc(Cn2c(CN3CCCC3)nc3ccccc32)cc1`, the compound was called inactive.
Consider `N[C@@H](Cc1c[nH]c2ccc(O)cc12)C(=O)O`, for which the outcome was inactive.
The same measure for `CCc1cccc2c3c([nH]c12)C(CC)(CC(=O)O)OCC3` (stereo unspecified): “inactive”; for `CCCn1cnc2c1c(=O)n(CCCCC(C)=O)c(=O)n2C`: “inactive”; for `COc1nc(C)nc(Cl)c1NC1=NCCN1`: “inactive”.
For `CCOC(=O)C(C)(C)Oc1ccc(Cl)cc1` the value was “inactive”.
For `Cc1ccc(N(CC2=NCCN2)c2cccc(O)c2)cc1` the value was “inactive”.
Regarding `CNC[C@H](O)c1ccc(O)c(O)c1`, the result was inactive.
The same measure for `NC(N)=NCCC[C@H](N)C(=O)O`: “inactive”.
The same measure for `CCCOc1ccccc1-c1nc2n[nH]nc2c(=O)[nH]1`: “inactive”.

(Values after PubChem BioAssay (NCATS).)
